Reference: PubChem BioAssay (Tox21)
Records with an inconclusive call do not appear. Unmarked numbers belong to inactive results. Active and inactive are the calls of the source. The call rests on the fitted dose curve; in most records, active means well fitted cell-killing curve with a large enough effect in the repeat runs; inconclusive means weak or mixed curves; inactive means flat fitted curve, though single readings scatter.

Experiment: qHTS RealTime-Glo MT Cell Viability Assay in HepG2 cells - 16 hour (AID 1224885); further: nearly all actives have a fitted effect of over 50% in size
Conditions: RealTime-Glo luminescence; series mostly up to 76.8 µM
Excerpt: U.S. Tox21 Program National Center for Advancing Translational Sciences [NCATS] NIH Chemical Genomics Center [NCGC] U.S. Environmental Protection Agency [EPA] National Institutes of Environmental Health Sciences [NIEHS] National Toxicology Program [NTP] U.S. Food and Drug Administration [FDA] Tox21 Assay Overview: Measure of cell viability is critical in the cell-base assay. Analysis of cell viability is necessary for the characterization of cell responses to cytotoxic drugs and environmental stress. A RealTime-Glo MT Cell Viability Assay to monitor cell viability in real time of continues cell culture during 40 hours of compound treatment was used to screen Tox21 10K library compounds in HepG2 cells. The RealTime-Glo MT Cell Viability Assay is a nonlytic, homogeneous, bioluminescent method to measure cell viability in real time using a simple, plate-based method. The assay involves adding NanoLuc luciferase and a cell-permeant prosubstrate to cells in culture. Viable cells reduce the proprietary prosubstrate to generate a substrate for NanoLuc luciferase. This substrate diffuses from cells into the surrounding culture medium, where it is rapidly used by the NanoLuc Enzyme to produce a luminescent signal. The signal correlates with the number of viable cells, making the assay well suited for cytotoxicity studies.
Tox21 Assay Protocol Summary: The mixture of HepG2 cell suspension and reagents were dispensed at 600cells/6 ul/well in 1536-well tissue culture treated black solid bottom plates using a Multidrop dispenser. After the assay plates were incubated at a 37 C/5% CO2 incubator for 5 hours, 23 nL of compounds dissolved in DMSO, positive and negative controls was transferred to the assay plate by a pintool work station. The plates were incubated at 37 C for 40 hours. The luminescence intensity were measured at 0h, 8h, 16h, 24h, 32h and 40h time points using ViewLux plate reader during compound treatment.
On the % scale 0 is the no-effect control and ±100 the full control effect.

With `O=C(Nc1cccc(C2=NCCN2)c1)Nc1cccc(C2=NCCN2)c1` as the compound, how does the activity change, negative = cytotoxic read?
Its activity change, negative = cytotoxic is 0.713% [at 15.8 µM].

With `CCNC(=O)/C=C/c1cccc(Br)c1` as the compound, how does the outcome read?
Its outcome is “inactive”.

Which outcome does the source give for `CCC(=O)c1ccc(O)cc1` here?
The outcome was “inactive”.

For `C=C[Si](C)(C)O[Si](C)(C)C=C`, which outcome is on record?
The outcome was “inactive”.

Which outcome does the source give for `CCCOC(=O)CCCCC(=O)OCCC` here?
Its outcome is “inactive”.

Which outcome does the source give for `CC(=O)OCCCc1ccccc1` here?
Its outcome is “inactive”.

For `O=S1(=O)CCCC1`, which outcome is on record?
The outcome was “inactive”.

For `Cc1nc2n(c(=O)c1CCN1CCC(C(=O)c3ccc(F)cc3)CC1)CCS2`, which outcome is on record?
The outcome was “inactive”.

With `CCCCCN(CCCOC)C(=O)C(CCC(=O)O)NC(=O)c1ccc(Cl)c(Cl)c1` (stereo not given) as the compound, how does the outcome read?
Its outcome is “inactive”.

For `CCCCC(CC)C(=O)OC(C)C` (stereo not given), which outcome is on record?
The outcome was “inactive”.

For `COc1ccc(N=Nc2cc(C)c(N=Nc3ccc(S(=O)(=O)O)cc3)cc2OC)cc1`, which outcome is on record?
Its outcome is “inactive”.

With `Nc1ccc(/C=C/c2ccc(N)cc2S(=O)(=O)O)c(S(=O)(=O)O)c1` as the compound, how does the activity change, negative = cytotoxic read?
Its activity change, negative = cytotoxic is 4.55% [at 0.29 µM].

With `O=C(O)c1ccccc1C(=O)OCc1ccccc1` as the compound, how does the outcome read?
Its outcome is “inactive”.

For `CC(C)C(=O)c1ccccc1`, which outcome is on record?
Its outcome is “inactive”.

For `O=C(O)c1ccccc1C(=O)Nc1ccc(S(=O)(=O)Nc2nccs2)cc1`, which outcome is on record?
The outcome was “inactive”.

With `CO[Si](CCCS)(OC)OC` as the compound, how does the outcome read?
Its outcome is “inactive”.

For `C1=C\CC/C=C\CC/1`, which outcome is on record?
Its outcome is “inactive”.

Which outcome does the source give for `Nc1cc(Cl)cc(S(=O)(=O)O)c1O` here?
Its outcome is “inactive”.

Which outcome does the source give for `O=S(=O)(O)CCO` here?
The outcome was “inactive”.

Which outcome does the source give for `CC(C)COC(=O)/C=C/c1ccccc1` here?
The outcome was “inactive”.

Which outcome does the source give for `CC(=O)c1ccc2c(c1)CCCC2` here?
Its outcome is “inactive”.

Which outcome does the source give for `CC(C)C(=O)Nc1cccc(C(F)(F)F)c1` here?
Its outcome is “inactive”.

Which outcome does the source give for `O=C(O)CCNC(=O)c1ccccc1` here?
The outcome was “inactive”.

For `NC(=O)NC(=O)Cc1ccccc1`, which outcome is on record?
The outcome was “inactive”.

With `CN(C1CCCCC1)S(=O)(=O)c1ccccc1N` as the compound, how does the outcome read?
Its outcome is “inactive”.

With `O=S(=O)(O)SSS(=O)(=O)O` as the compound, how does the outcome read?
Its outcome is “inactive”.

With `C[Si]1(C)N[Si](C)(C)N[Si](C)(C)N1` as the compound, how does the outcome read?
Its outcome is “inactive”.

With `COc1cc2c3cc1Oc1cc(ccc1O)C[C@@H]1c4c(cc(OC)c(O)c4Oc4ccc(cc4)C[C@@H]3N(C)CC2)CC[N+]1(C)C` as the compound, how does the outcome read?
Its outcome is “inactive”.

For `CC(=O)OC(C)c1ccccc1` (stereo not given), which outcome is on record?
The outcome was “inactive”.

With `C=CCOC(=O)c1ccc(C(=O)OCC=C)c(C(=O)OCC=C)c1` as the compound, how does the outcome read?
Its outcome is “inactive”.

Which outcome does the source give for `CC1CCC(C(C)(C)S)C(=O)C1` (stereo not given) here?
The outcome was “inactive”.

For `CCNC(=O)NCCCOc1cccc(CN2CCCCC2)c1`, which outcome is on record?
The outcome was “inactive”.

Which outcome does the source give for `CC(CC(=O)O)CC(C)(C)C` (stereo not given) here?
The outcome was “inactive”.

With `CC(C)=CC(C)(C)C` as the compound, how does the outcome read?
The outcome was “inactive”.

Which outcome does the source give for `CO[Si](CCCCl)(OC)OC` here?
The outcome was “inactive”.

Which outcome does the source give for `CNC(=O)NC` here?
Its outcome is “inactive”.

With `CCC(CO)CO` as the compound, how does the outcome read?
The outcome was “inactive”.

With `CCCCC/C=C/CC(=O)OC` as the compound, how does the outcome read?
The outcome was “inactive”.

For `Cc1cc(O)c2c(c1)C(=O)c1cccc(O)c1C2=O`, which outcome is on record?
Its outcome is “inactive”.

For `CC(=O)Nc1ncc([N+](=O)[O-])s1`, which outcome is on record?
The outcome was “inactive”.
